The supplement of paper PMC3334620
In all, about 33,000 sequences were measured (“E-score (-0.5 to 0.5)”: median about -0.053, highest 2% from about 0.37 on). The full list was thinned out, with the highest values kept by preference.

Target: Hap1 (UniProt P0CE41)
Experiment: PBM E-score (8-mer binding enrichment) (E-score (-0.5 to 0.5)); higher = stronger / more preferred TF binding
Conditions: protein concentration: 200 nM; construct: GST-DNA-binding domain
Summary of the method: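 Yeast transcription factors carrying a GST tag, as full-length proteins or DNA-binding domains, were produced by PURExpress in vitro transcription/translation. About 100-200 nM protein was applied to universal all-10-mer Agilent arrays, double-stranded by primer extension on fresh or once-stripped slides. Bound protein was detected with fluorescent anti-GST, and scans were normalised with masliner. The Universal PBM Analysis Suite gave each ungapped eight-base word, pooled with its reverse complement, an E-score, a modified Wilcoxon-Mann-Whitney statistic.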

Sequence of UniProt P0CE41 (P0CE41 whole entry): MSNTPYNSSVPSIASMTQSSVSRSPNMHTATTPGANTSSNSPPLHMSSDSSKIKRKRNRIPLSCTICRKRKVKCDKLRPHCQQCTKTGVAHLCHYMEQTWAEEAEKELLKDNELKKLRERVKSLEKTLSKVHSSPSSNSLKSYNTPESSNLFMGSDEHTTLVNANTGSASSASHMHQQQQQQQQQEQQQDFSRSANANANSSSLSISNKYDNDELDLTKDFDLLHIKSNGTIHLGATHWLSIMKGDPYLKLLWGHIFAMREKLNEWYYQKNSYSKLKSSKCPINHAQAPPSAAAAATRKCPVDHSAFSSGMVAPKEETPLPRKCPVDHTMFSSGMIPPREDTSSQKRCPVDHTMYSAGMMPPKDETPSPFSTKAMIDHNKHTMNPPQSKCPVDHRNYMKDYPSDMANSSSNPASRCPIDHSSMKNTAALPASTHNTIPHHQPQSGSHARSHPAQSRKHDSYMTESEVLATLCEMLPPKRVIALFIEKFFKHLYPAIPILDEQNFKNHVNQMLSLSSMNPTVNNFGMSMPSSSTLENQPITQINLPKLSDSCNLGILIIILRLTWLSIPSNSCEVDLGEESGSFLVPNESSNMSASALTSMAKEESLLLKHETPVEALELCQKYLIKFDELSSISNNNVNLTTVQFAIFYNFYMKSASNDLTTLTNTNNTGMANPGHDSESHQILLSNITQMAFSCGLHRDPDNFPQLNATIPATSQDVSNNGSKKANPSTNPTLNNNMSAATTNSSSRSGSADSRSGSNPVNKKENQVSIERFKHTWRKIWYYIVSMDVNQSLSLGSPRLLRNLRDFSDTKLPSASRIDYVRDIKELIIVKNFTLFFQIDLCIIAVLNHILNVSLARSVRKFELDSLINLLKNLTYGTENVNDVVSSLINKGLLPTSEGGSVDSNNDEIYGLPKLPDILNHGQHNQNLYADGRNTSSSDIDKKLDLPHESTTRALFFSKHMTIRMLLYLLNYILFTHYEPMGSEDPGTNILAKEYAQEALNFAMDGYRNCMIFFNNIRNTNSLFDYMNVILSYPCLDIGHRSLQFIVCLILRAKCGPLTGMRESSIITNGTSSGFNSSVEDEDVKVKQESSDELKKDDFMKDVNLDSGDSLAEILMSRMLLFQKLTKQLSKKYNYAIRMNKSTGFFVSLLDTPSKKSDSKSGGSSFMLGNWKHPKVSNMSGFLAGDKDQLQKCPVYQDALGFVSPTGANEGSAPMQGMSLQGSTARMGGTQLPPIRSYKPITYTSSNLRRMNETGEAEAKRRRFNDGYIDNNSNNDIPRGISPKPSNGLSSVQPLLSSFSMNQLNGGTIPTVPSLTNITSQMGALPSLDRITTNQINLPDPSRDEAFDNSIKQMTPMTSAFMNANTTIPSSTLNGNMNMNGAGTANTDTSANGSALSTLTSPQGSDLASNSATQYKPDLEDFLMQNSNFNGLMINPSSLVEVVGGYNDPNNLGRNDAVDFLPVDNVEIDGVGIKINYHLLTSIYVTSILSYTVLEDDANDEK

Sequence | PBM E-score
GCCACTAC | -0.042
CCTCGGAC | 0.39
CGCTCGGA | 0.404
CGGCTATA | 0.383
AGACACGG | 0.0548
ACTCCGTG | 0.292
AGCTTTGG | -0.135
AGTTCTTA | 0.0534
TGGAGAAA | -0.0481
CCCAACAG | -0.328
TGCTAGAA | -0.118
CAACTCCC | 0.0886
AGGGATGG | 0.00107
TATCCGGA | 0.428
GGCAAGCC | -0.0221
CCGCCGCA | 0.135
ATCCGTCA | 0.212
AACGTCCC | -0.179
AACTCAGG | -0.116
CCCAGCCC | -0.174
ACCGACGT | 0.185
CCGGACGG | 0.444

Sequence | PBM E-score
AGGGAACG | -0.0997
CCGAATAC | 0.365
AGGGAATG | -0.197
CCGAGAGA | 0.309
CGGGGTTC | 0.211
CAACCGGA | 0.316
CCGGGCTC | 0.243
CTTTCCGC | 0.194
CGGTGTTA | 0.465
AAACTAGC | -0.188
GTCCGACA | 0.38
CTATGAGA | -0.248
AATCCGCA | 0.247
AAAAGCCT | -0.221
GGAATTAA | 0.419
CCGTCCTA | -0.104
ACTGCCGA | 0.261
AGTTAGGC | -0.113
AAGGCCCG | 0.196
CATCTATC | -0.00973
CTAACAGA | -0.101
GCCGGAAA | 0.395

Sequence | PBM E-score
CGCCGGAG | 0.399
GTTCCTGA | -0.242
CGTGCACC | -0.0161
AGGAGATA | 0.253
GGGTCCAA | 0.15
GAAAGACA | -0.0415
AACGCCCC | 0.128
AGCGGGCG | 0.222
CCGGTTAC | 0.279
CAGTTTCA | -0.241
CACTCCGC | 0.156
GAATCGGA | 0.366
CATCCGAA | 0.368
GATATGCA | 0.0359
GGACCCAA | 0.124
GCCGGGAA | 0.326
CGTCCGAC | 0.302
CGCCGCGA | 0.213
ATACGTTA | -0.106
CTCGGTCC | 0.35
GATCAAAC | -0.0316
CGAGGAGC | 0.0181

Sequence | PBM E-score
AAATTCCG | 0.376
ACTAAGCC | 0.094
CCCGATAC | 0.432
AGGACATA | -0.187
GCTCCGAC | 0.212
AATTCCGC | 0.336
AGTTACCG | 0.266
TAGCATAA | -0.0142
GAAACCTC | -0.00121
CCTCTAAG | -0.337
CCACTCCC | 0.119
AGACTGAG | -0.208
CATTGAAA | -0.0176
CCAAGGAA | -0.0481
CATGTCTC | 0.131
GATGCGAA | -0.0227
CTACGGAA | 0.17
CGGTGATA | 0.428
CGGACGGA | 0.397
GGACCCTA | -0.0296
ACTCCCAG | -0.0473
AGAGGAAT | -0.205

Sequence | PBM E-score
CCCGACGG | 0.331
AAGCCGTC | 0.27
CGGACTTC | 0.405
ACCTTGCC | -0.132
ATTATCCA | -0.0526
AGACCGAC | 0.346
CGTTGCAC | 0.065
CGATATCG | 0.388
AACGGAAT | 0.306
AGGGTATA | 0.254
CCCCGGAG | 0.393
ATCGCCGA | 0.445
AGAGCCGG | 0.263
TGCCGAAA | 0.303
AGGTCCAG | -0.0779
AAGCCTAT | -0.101
GCCGGTAC | 0.293
CGGACTAA | 0.411
AGCCGGGC | 0.173
ACCGCAGT | 0.106
GGGGAATA | 0.107
ACCGGCCT | 0.181
